# Test results taken from PubChem BioAssay (Tox21).
# Records with an inconclusive call do not appear. A call without a number means that no potency is given here. Activity calls are given as the source filed them. Unless noted, the call rests on the fitted dose curve; in most records, active means well fitted curve in the direction sought with a large enough effect in the repeat runs; inconclusive means weak or mixed curves; inactive means no such curve, though single readings can be large; an effect the other way counts as inactive or inconclusive.
# Legend:
# [1] = qHTS assay to identify small molecule antagonists of the estrogen receptor alpha (ER-alpha) signaling pathway using the BG1 cell line in the presence of 0.1 nM 17-beta-estradiol - cell viability counter screen (AID 1259241); further: nearly all actives have a fitted effect of over 40% in size; further: potency means the concentration at half of the fitted maximal effect
# Procedure, shortened: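 Following 5 days in phenol red-free medium with charcoal-stripped serum, VM7Luc4E2 cells received test compounds alongside 0.1 nM 17beta-estradiol (final) at 37C for 22 hr. Live cells were then quantified via protease-substrate fluorescence.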
# [2] = qHTS assay to identify small molecule antagonists of the androgen receptor (AR) signaling pathway using the MDA cell line in the presence of 0.5 nM R1881 - cell viability counter screen (AID 1259242); further: nearly all actives have a fitted effect of over 45% in size; further: potency means the concentration at half of the fitted maximal effect
# Procedure, shortened: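 Steps: plate MDA-kb2 cells, rest 5 hr at 37C without CO2; pin in compounds in DMSO; add R1881 to 0.5 nM final; incubate 16 hr; add CellTiter-Fluor, 30 min; read fluorescence.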
# [3] = molecular target: Androgen receptor (Homo sapiens) (UniProt P10275); test: qHTS assay to identify small molecule antagonists of the androgen receptor (AR) signaling pathway using the MDA cell line in the presence of 0.5 nM R1881 (AID 1259243); further: nearly all actives have a fitted effect of over 50% in size; further: potency means the concentration at half of the fitted maximal effect
# Procedure, shortened: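 Stably transfected MDA-kb2 cells express luciferase from an MMTV promoter bearing both AR and GR response elements. Compounds plus 0.5 nM R1881 (final) were incubated 16 hr at 37C without CO2, then luminescence measured.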
# [4] = molecular target: Estrogen receptor (Homo sapiens) (UniProt P03372); test: qHTS assay to identify small molecule antagonists of the estrogen receptor alpha (ER-alpha) signaling pathway using the BG1 cell line in the presence of 0.1 nM 17-beta-estradiol (AID 1259244); further: nearly all actives have a fitted effect of over 50% in size; further: potency means the concentration at half of the fitted maximal effect
# Procedure, shortened: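 Antagonist mode: compounds in DMSO are pinned onto VM7Luc4E2 reporter cells, 0.1 nM final 17beta-estradiol is added, and after 22 h at 37C luciferase luminescence is measured with ONE-Glo.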
# [5] = qHTS assay to identify small molecule HDAC inhibitors (AID 1259364);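 further: wild-type HCT-116 cells with endogenous class I/II HDAC activity; top concentration of the series differs between compounds; nearly all actives have a fitted effect of over 45% in size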
# Procedure, shortened: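 Cells (HCT-116, wild type) are seeded at 1,500 per well, incubated overnight, treated with compound in DMSO for 2 hr, then developed with HDAC-Glo I/II reagent for 30 min at room temperature.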
# [6] = qHTS assay to identify small molecule HDAC inhibitors - cell viability counter screen (AID 1259365); further: nearly all actives have a fitted effect of over 50% in size; further: potency means the concentration at half of the fitted maximal effect
# Procedure, shortened: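 HCT-116 wild-type, overnight attachment; 2hr drug exposure, 37C; CellTiter-Glo luminescent ATP readout after 30min RT.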
# [7] = qHTS assay to identify small molecule antagonists of the sonic hedgehog signaling (Shh) pathway - cell viability counter screen (AID 1259367); further: nearly all actives have a fitted effect of over 55% in size; further: potency means the concentration at half of the fitted maximal effect
# Procedure, shortened: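 CellTiter-Fluor signal in conditioned medium-stimulated 3T3 Gli1-Luc cells, 23 hr compound exposure, 37C.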
# [8] = qHTS assay to identify small molecule agonists of the sonic hedgehog signaling (Shh) pathway (AID 1259368; calls by dose curve;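 further: NIH/3T3-derived 3T3Gli1-Luc cells carrying a stable Gli1-driven firefly luciferase reporter; series mostly up to about 92 µM; nearly all actives have a fitted effect of over 15% in size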)
# Procedure, shortened: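 Cells of a mouse NIH/3T3 clone stably expressing luciferase under the Gli1 transcriptional response element are exposed to test chemicals for 24 hr at 37 C. Pathway activation is detected as a rise in luminescence.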
# [9] = qHTS assay to identify small molecule antagonists of the sonic hedgehog signaling (Shh) pathway (AID 1259369; calls by dose curve; further: nearly all actives have a fitted effect of over 45% in size; further: potency means the concentration at half of the fitted maximal effect)
# Procedure, shortened: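 Cells are plated and held 4hr at 37 C, compounds (DMSO) are pinned in, conditioned medium is added to stimulate the pathway, and after 24hr luciferase reagent is added for 30min before luminescence is read.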
# [10] = qHTS assay to identify small molecule agonists of the androgen receptor (AR) signaling pathway in the presence of an antagonist - cell viability counter screen (AID 1259379); further: nearly all actives have a fitted effect of over 25% in size; further: potency means the concentration at half of the fitted maximal effect
# Procedure, shortened: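 Cytotoxicity is assessed by CellTiter-Fluor in MDA-kb2 cells carrying an MMTV-driven luciferase reporter. Cells receive 3.0uM nilutamide plus compounds at 15 concentrations and incubate 16 hr at 37C without CO2 before fluorescence reading.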
# [11] = qHTS assay to identify small molecule agonists of the estrogen receptor beta (ER-beta) signaling pathway - cell viability counter screen (AID 1259380); further: nearly all actives have a fitted effect of over 30% in size; further: potency means the concentration at half of the fitted maximal effect
# Procedure, shortened: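 Cytotoxicity is measured in parallel with the reporter screen: after 16 hr compound exposure at 37C and a 2 hr LiveBLAzer step, CellTiter-Glo is added to the same ER-beta-UAS-bla HEK293T wells and luminescence read after 30 min.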
# [12] = molecular target: Androgen receptor (Homo sapiens) (UniProt P10275); test: qHTS assay to identify small molecule agonists of the androgen receptor (AR) signaling pathway in the presence of an antagonist (AID 1259381; calls by dose curve; further: nearly all actives have a fitted effect of over 15% in size)
# Procedure, shortened: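 Agonist-mode confirmation screen: human MDA-kb2 cells stably expressing luciferase under an MMTV promoter bearing AR and GR response elements, co-treated with 3.0uM nilutamide (final). Luminescence measured after 16hr compound incubation.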
# [13] = qHTS assay to identify small molecule antagonists of the estrogen receptor beta (ER-beta) signaling pathway - cell viability counter screen (AID 1259382); further: nearly all actives have a fitted effect of over 55% in size; further: potency means the concentration at half of the fitted maximal effect
# Procedure, shortened: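 Cytotoxicity counter screen multiplexed with the beta-lactamase antagonist assay: GripTite HEK293T ER-beta-bla cells were treated 16 hr with test chemicals in the presence of 1nM 17-beta-estradiol, and viability was measured by CellTiter-Glo.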
# [14] = molecular target: Estrogen receptor (Homo sapiens) (UniProt P03372); test: qHTS assay to identify small molecule agonists of the estrogen receptor alpha (ER-alpha) signaling pathway in the presence of an antagonist (AID 1259383; calls by dose curve; further: top concentration of the series differs between compounds; nearly all actives have a fitted effect of over 15% in size)
# Procedure, shortened: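 Agonist-mode confirmation in the presence of the ER antagonist ICI-182,780 at 10.0nM final. Breast-derived VM7Luc4E2 reporter cells were exposed to compounds for 22hr, and ERE-driven luciferase was quantified by luminescence.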
# [15] = molecular target: Thyrotropin receptor (Homo sapiens) (UniProt P16473); test: qHTS assay to identify small molecule antagonists of the thyroid stimulating hormone receptor (TSHR) signaling pathway (AID 1259385; calls by dose curve; further: nearly all actives have a fitted effect of over 20% in size; further: potency means the concentration at half of the fitted maximal effect)
# Procedure, shortened: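 Antagonist mode: compound-treated TSHR-expressing HEK293 cells were stimulated with 1.5 ng/mL TSH (final) in presence of Ro20-1724 for 30 min at RT. HTRF cAMP detection after 1 h; each compound tested at 15 concentrations, triplicate.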
# [16] = qHTS assay to identify small molecule agonists of the sonic hedgehog signaling (Shh) pathway - cell viability counter screen (AID 1259366); further: nearly all actives have a fitted effect of over 50% in size; further: potency means the concentration at half of the fitted maximal effect
# Procedure, shortened: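 Compounds in DMSO were pin-transferred onto 3T3 Gli1-Luc cells that had settled 4hr; plates then stood 24hr at 37C and 5% CO2. One hour before the end, CellTiter-Fluor was added and fluorescence recorded.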
# [17] = qHTS assay to identify small molecule agonists or antagonists of the thyroid stimulating hormone receptor (TSHR) signaling pathway - wild type cell line counter screen (AID 1259384; calls by dose curve)
# Procedure, shortened: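 Counter screen in untransfected Hek293: compounds (15-point titration, triplicate) plus phosphodiesterase inhibitor Ro20-1724 added after 18 h plating; 30 min RT. Intracellular cAMP via competitive d2/cryptate immunoassay, 1 h incubation.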
# [18] = molecular target: Estrogen receptor beta (Homo sapiens) (UniProt Q92731); test: qHTS assay to identify small molecule agonists of the estrogen receptor beta (ER-beta) signaling pathway (AID 1259377; active means well fitted activation curve with a large enough effect in the signal ratio in the repeat runs, not every such curve was filed as active; the % refers to the signal ratio; further: potency means the concentration at half of the fitted maximal effect)
# Procedure, shortened: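 qHTS in ER-beta-UAS-bla HEK293T cells: 6 hr settling, then 16 hr compound at 37C, then LiveBLAzer substrate 2 h at RT before fluorescence reading.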
# [19] = molecular target: Estrogen receptor beta (Homo sapiens) (UniProt Q92731); test: qHTS assay to identify small molecule antagonists of the estrogen receptor beta (ER-beta) signaling pathway (AID 1259378; active means well fitted inhibition curve with a large enough effect in the signal ratio in the repeat runs, not every such curve was filed as active; the % refers to the signal ratio)
# Procedure, shortened: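 Antagonist mode: compounds added to beta-lactamase reporter HEK293T ER-beta-UAS cells stimulated with E2 (1nM final), 16 hr at 37C. LiveBLAzer B/G FRET substrate, 2 hours room temperature, fluorescence read-out.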
# [20] = qHTS assay to identify small molecule phospholipidosis (PLD) inducers (AID 1259344; active means well fitted curve in the direction sought with a large enough effect; an effect the other way counts as inactive or inconclusive)
# Procedure, shortened: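 Accumulated phospholipid, stained red by LipidTOX during 24 h compound treatment of HepG2 cells at 37 C, is quantified from images as pit number and intensity, normalised per cell using Hoechst-stained nuclei.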
# Sequence of Thyrotropin receptor (Homo sapiens) (P16473 whole entry, looked up): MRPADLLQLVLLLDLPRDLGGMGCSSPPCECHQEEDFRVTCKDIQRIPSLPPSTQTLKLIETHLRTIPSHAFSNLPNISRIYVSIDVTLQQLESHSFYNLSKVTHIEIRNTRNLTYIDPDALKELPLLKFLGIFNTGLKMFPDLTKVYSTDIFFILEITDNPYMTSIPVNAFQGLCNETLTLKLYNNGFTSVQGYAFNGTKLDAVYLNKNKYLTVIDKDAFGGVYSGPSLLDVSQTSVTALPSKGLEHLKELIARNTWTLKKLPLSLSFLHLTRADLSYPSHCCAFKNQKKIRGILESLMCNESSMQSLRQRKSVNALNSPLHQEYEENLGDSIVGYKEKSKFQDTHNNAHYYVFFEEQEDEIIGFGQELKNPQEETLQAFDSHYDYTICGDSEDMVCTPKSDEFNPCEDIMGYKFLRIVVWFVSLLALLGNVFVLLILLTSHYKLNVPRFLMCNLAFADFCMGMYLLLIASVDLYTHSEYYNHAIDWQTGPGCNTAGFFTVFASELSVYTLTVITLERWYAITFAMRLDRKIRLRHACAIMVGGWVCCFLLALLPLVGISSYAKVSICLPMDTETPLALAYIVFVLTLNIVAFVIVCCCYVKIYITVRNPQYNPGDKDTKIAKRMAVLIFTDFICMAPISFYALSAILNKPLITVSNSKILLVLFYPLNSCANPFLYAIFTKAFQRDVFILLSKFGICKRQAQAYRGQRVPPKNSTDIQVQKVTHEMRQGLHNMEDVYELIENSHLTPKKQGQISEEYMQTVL
# Sequence of Androgen receptor (Homo sapiens) (P10275 whole entry, looked up): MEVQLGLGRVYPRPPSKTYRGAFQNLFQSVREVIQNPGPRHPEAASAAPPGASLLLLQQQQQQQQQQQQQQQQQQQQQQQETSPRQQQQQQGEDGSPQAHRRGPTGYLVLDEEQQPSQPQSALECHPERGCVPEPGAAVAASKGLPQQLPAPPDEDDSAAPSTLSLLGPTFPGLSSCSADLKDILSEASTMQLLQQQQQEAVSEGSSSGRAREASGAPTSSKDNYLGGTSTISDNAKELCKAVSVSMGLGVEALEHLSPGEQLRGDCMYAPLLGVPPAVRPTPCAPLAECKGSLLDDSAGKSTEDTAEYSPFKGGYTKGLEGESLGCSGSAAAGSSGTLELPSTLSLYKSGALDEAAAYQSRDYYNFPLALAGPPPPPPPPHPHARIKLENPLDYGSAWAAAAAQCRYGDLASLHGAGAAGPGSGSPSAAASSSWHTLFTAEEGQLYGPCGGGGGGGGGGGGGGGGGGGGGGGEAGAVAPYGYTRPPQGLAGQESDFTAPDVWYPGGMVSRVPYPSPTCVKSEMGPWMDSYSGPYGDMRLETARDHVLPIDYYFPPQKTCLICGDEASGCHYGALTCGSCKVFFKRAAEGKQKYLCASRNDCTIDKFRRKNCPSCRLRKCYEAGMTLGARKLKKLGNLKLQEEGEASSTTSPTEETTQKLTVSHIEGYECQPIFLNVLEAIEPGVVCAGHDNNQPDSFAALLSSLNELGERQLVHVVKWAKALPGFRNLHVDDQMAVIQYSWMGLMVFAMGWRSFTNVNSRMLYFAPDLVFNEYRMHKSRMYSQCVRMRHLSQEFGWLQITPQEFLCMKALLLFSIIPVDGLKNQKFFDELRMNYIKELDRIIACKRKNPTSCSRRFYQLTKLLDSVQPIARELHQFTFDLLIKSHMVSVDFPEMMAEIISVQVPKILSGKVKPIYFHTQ
# Sequence of Estrogen receptor beta (Homo sapiens) (Q92731 whole entry, looked up): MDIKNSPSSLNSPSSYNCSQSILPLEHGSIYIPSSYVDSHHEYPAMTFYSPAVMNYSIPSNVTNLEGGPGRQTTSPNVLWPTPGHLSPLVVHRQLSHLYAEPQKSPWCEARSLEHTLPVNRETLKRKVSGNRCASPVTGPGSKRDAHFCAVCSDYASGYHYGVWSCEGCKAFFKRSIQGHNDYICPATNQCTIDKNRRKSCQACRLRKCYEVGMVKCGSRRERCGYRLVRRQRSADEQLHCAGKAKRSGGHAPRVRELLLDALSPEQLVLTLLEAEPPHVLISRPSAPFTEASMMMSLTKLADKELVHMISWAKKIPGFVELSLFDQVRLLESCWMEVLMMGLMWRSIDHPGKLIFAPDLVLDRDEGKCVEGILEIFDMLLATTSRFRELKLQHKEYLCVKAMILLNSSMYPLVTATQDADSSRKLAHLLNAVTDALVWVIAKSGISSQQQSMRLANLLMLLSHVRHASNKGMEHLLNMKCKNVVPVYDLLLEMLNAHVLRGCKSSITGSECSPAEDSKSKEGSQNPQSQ
# Sequence of Estrogen receptor (Homo sapiens) (P03372 whole entry, looked up): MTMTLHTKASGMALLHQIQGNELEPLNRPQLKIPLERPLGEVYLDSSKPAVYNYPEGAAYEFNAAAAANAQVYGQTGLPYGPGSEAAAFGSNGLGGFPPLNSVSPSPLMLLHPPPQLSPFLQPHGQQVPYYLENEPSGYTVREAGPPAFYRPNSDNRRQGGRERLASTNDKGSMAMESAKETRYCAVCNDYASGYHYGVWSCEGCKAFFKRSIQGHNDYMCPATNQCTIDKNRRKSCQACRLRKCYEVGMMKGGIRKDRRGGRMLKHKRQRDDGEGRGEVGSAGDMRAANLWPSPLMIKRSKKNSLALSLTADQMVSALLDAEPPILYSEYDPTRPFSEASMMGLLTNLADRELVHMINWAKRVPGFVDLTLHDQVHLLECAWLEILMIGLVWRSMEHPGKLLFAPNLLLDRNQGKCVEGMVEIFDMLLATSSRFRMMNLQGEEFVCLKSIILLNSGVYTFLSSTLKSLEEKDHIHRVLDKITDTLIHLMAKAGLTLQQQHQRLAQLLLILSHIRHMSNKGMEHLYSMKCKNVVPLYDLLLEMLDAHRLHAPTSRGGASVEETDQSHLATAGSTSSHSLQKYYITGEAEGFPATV
Compound,Potency [1],Potency [2],Potency [3],Potency [4],Potency [5],Potency [6],Potency [7],Potency [8],Potency [9],Potency [10],Potency [11],Potency [12],Potency [13],Potency [14],Potency [15],Potency [16],Potency [17],Potency [18],Potency [19],outcome [20]
C=CC(=O)[O][Sn]([CH2]CCC)([CH2]CCC)[CH2]CCC,27.3 µM (active),1.09 µM (active),0.545 µM (active),1.72 µM (active),inactive,19.3 µM (active),1.09 µM (active),inactive,0.486 µM (active),4.33 µM (active),2.43 µM (active),inactive,3.06 µM (active),inactive,13.7 µM (active),,,,,
Cc1ccccc1OP(=O)(Oc1ccccc1C)Oc1ccccc1C,inactive,inactive,48.8 µM (active),inactive,,inactive,,inactive,,inactive,,,,,inactive,inactive,inactive,,,
O=[N+]([O-])C(Br)Br,inactive,inactive,inactive,,inactive,inactive,inactive,inactive,inactive,,inactive,,inactive,,,inactive,inactive,inactive,,
Nc1ccc(Cl)cc1C(=O)c1ccccc1F,inactive,inactive,10.6 µM (active),inactive,inactive,,inactive,inactive,inactive,inactive,inactive,inactive,inactive,inactive,inactive,inactive,inactive,,,
O=C(CCCCl)c1ccc(F)cc1,inactive,inactive,inactive,inactive,inactive,inactive,inactive,inactive,inactive,inactive,inactive,,inactive,inactive,inactive,inactive,inactive,,,
N#Cc1c2ccccc2cc2ccccc12,inactive,inactive,10.8 µM (active),inactive,inactive,,,inactive,inactive,,inactive,,inactive,inactive,inactive,,inactive,21.6 µM (active),,
Cc1ccc([N+](=O)[O-])[c]2c1[O][Hg]2,9.44 µM (active),6.68 µM (active),2.37 µM (active),7.5 µM (active),,29.8 µM (active),3.35 µM (active),inactive,0.266 µM (active),13.3 µM (active),4.22 µM (active),,5.31 µM (active),inactive,21.1 µM (active),2.66 µM (active),inactive,inactive,,
CN/C(=N\[N+](=O)[O-])NCc1cnc(Cl)s1,inactive,inactive,,inactive,inactive,inactive,inactive,inactive,inactive,inactive,inactive,,inactive,,,inactive,,inactive,inactive,
CC1CN1 (configuration not stated),inactive,inactive,,inactive,inactive,inactive,inactive,inactive,inactive,inactive,inactive,,inactive,inactive,inactive,inactive,inactive,inactive,inactive,
Cc1cccc(Cc2cnc[nH]2)c1C,inactive,inactive,,inactive,inactive,inactive,inactive,inactive,inactive,inactive,inactive,,inactive,inactive,inactive,inactive,inactive,inactive,,inactive
CC(Cc1ccc(OCC(=O)O)cc1)NCC(O)c1csc(C(F)(F)F)n1 (configuration not stated),inactive,inactive,,inactive,inactive,inactive,3.86 µM (active),inactive,inactive,inactive,inactive,,inactive,,inactive,6.11 µM (active),inactive,inactive,inactive,
CC(C)[C@@H](Nc1ccc(C(F)(F)F)cc1Cl)C(=O)OC(C#N)c1cccc(Oc2ccccc2)c1 (some centres not stated),inactive,inactive,,inactive,inactive,inactive,inactive,inactive,inactive,inactive,inactive,,inactive,inactive,,inactive,,inactive,,
Brc1cccc(-c2ccccc2)c1,inactive,inactive,,inactive,inactive,inactive,inactive,inactive,inactive,inactive,inactive,,inactive,inactive,,inactive,,inactive,inactive,
COC(=O)/C=C(\C)OP(=O)(OC)OC,inactive,inactive,,inactive,inactive,inactive,inactive,inactive,inactive,inactive,inactive,,inactive,inactive,,inactive,inactive,inactive,,
O=C(O)CCCCCCNC1c2ccccc2CCc2ccccc21,inactive,inactive,,inactive,inactive,,inactive,inactive,inactive,inactive,inactive,,inactive,,inactive,,inactive,inactive,inactive,inactive
